In the library only some 2.8% were active in any assay of this set; here they are far more common.
SNCA expr inhib = inhibitors of alpha-synuclein (SNCA) gene expression. HEK-293 SNCA-luciferase knock-in, luminescence, 24 h. Potency, µM (series often up to 57.2 µM), without a hit: top-dose activity change, negative = inhibition, usual class: inhibitors. 140,000 tested, 0.17% active;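 also: potency is read from the fitted curve at half-maximal effect; plate controls were DMSO cells for no effect and cell-free wells for full effect; nearly all actives have a fitted effect of over 45% in size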
IP6K1 inhibitor = inhibitors of human IP6K1. AID 1645851. 140,000 tested, 0.81% active. Q92551. IP6K1 kinase, ADP-Glo luminescence, 2 h; stronger effect = lower value. activity change, % (series mostly up to about 58 µM); in the data active = activity change below about -25%; also: % is scaled to controls: 0 for no effect and ±100 for the full control effect
Target sequence (Q92551 whole entry, looked up): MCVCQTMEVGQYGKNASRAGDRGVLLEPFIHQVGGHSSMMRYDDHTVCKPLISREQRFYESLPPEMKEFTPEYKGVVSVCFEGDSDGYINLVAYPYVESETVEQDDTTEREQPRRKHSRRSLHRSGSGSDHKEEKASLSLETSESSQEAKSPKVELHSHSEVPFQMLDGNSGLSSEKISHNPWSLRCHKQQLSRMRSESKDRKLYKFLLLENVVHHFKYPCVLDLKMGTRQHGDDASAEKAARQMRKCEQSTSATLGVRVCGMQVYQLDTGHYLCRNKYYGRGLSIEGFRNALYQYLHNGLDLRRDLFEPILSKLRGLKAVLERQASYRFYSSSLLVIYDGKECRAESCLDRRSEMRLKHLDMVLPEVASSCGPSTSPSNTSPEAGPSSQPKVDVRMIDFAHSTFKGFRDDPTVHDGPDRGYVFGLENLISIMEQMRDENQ
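ADP-Glo luminescence measures ADP made by human IP6K1 during a 2 h RT reaction with ATP/IP6 (mix at 1.3 mM/130 uM); top library doses 57.5 and 19.1 uM final.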
KDM5B inh = KDM5B demethylase inhibition | Potency, µM (titrated, usually from 57.7 µM), most hits filed as inhibitors | AID 1347165 | Q9UGL1 | KDM5B demethylase, FDH-coupled NADH fluorescence (FDH is formaldehyde dehydrogenase) | 220,000 tested, 2.6% active; also: potency is read from the fitted curve at half-maximal effect; 0% is about no effect; nearly all actives have a fitted effect of over 70% in size
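Here, H3K4me3 peptide (12.5 µM in substrate mix) is demethylated by KDM5BΔAP, 200 nM final, after 10 min compound exposure. Formaldehyde product is coupled through FDH (0.25 U/mL in mix) to NADH fluorescence; 30-min ΔRFU feeds dose-response curves.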
HEK293 viab = cell viability loss counter-screen; HEK-293-SNCA-luc viability, GF-AFC fluorescence, 24 h; Potency, µM (doses to about 57.1 µM), for inactives: at the highest dose activity change, negative = cytotoxicity, usual class: cytotoxic; 150,000 tested, 0.12% active; AID 1671193;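 also: potency is read from the fitted curve at half-maximal effect; 0% = DMSO-treated cells and -100% = medium-only wells without cells; nearly all actives have a fitted effect of over 30% in size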
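HEK-293-SNCA-luc cells (1500/well) plated 24 h, then exposed 24 h to a dilution series; GF-AFC added 30 min at 37C, fluorescence 405/540 nm; normalised to medium-only and DMSO wells, Hill fit.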
IP6K1 inh cnf = human IP6K1 inhibition, confirmatory; Potency, µM (titrated, usually from 49 µM), inactives show at the highest dose activity change, negative = inhibition, actives largely listed as inhibitors; shares compounds with IP6K1 inhibitor; 1,200 tested, 13% active; recombinant IP6K1 kinase, ADP-Glo luminescence, 2 h; also: potency is read from the fitted curve at half-maximal effect; % is scaled to controls: 0 for no effect and ±100 for the full control effect; nearly all actives have a fitted effect of over 65% in size
* hit, by the source's call; i = inactive; u = inconclusive; x = no result shown; [ ] = remark or other dose. Unless noted, calls follow the shape of the dose curve; as a rule, active = well fitted curve in the direction sought with a large enough effect; inconclusive = small, poorly fitted or top-dose-only effect, or another doubt; inactive = no such curve, though single readings can be large; an effect the other way counts as inactive or inconclusive.

SMILES	SNCA expr inhib	IP6K1 inhibitor	KDM5B inh	HEK293 viab	others
COC(=O)N1CC2(Cc3ccccc3N(C(C)=O)C2)C1	16%[87.6 µM]	-25*	i	19%[87.6 µM]	IP6K1 inh cnf=1%
COc1ccccc1-c1noc(-c2nnn3c2COC(c2ccc(Cl)cc2)C3)n1 (stereo not drawn)	-26%	-1	u	-10%
Cc1ccc(S(=O)(=O)c2nc(-c3ccco3)oc2SCc2ccc(F)cc2)cc1	-4%	-28*	u	6%	IP6K1 inh cnf=-6%
COCCNc1nccc(C2(c3ccccc3Cl)CCNCC2)n1	11%	5	22µM*	-23%
CCn1cnc2c(=O)oc3ccc(S(=O)(=O)N4CCN(c5cc(C)ccc5C)CC4)cc3c21	19%	-28*	i	7%	IP6K1 inh cnf=-20%
CCOC(=O)c1sc(N)c(C#N)c1COC(=O)C12CC3CC(CC(O)(C3)C1)C2	x	x	i	x
CCN1C(C(=O)c2ccccc2)=C(OC(=O)COc2ccc(OC)cc2)c2ccccc2S1(=O)=O	u	-34*	u	-23%	IP6K1 inh cnf=-12%
O=C(Nc1cnc(N2CCC(N3CCCCC3)CC2)c(C(=O)O)c1)c1ccc(Br)cc1	-7%	-34*	u	5%	IP6K1 inh cnf=u
CC(C)c1cc(C=O)c(O)c(C=O)c1	x	x	i	x
COc1ccc(NC(=O)c2[nH]nc3c2CSc2ccccc2-3)c(OC)c1	7%	-44*	i	8%	IP6K1 inh cnf=-6%
CN(Cc1noc(C2CCCC2)n1)c1cc(C2CC(O)C2)ncn1 (stereo not drawn)	1%	-28*	i	-11%	IP6K1 inh cnf=-3%
COc1ccc(N(CC(=O)NCc2ccc(C)cc2)S(=O)(=O)c2c(C)[nH]c(=O)[nH]c2=O)cc1	91%	-25*	i	21%	IP6K1 inh cnf=-12%
O=C(c1ccc2cc[nH]c2c1)N1CCN(C(=O)c2nnn3c2COC(c2ccc(Cl)cc2)C3)CC1 (stereo not drawn)	-8%	-28*	u	-25%	IP6K1 inh cnf=-9%
COc1ccc(-c2nc(S(=O)(=O)c3ccc(C)cc3)c(N3CCCCC3)o2)cc1	-2%	-2	u	10%
COc1ccc(Cl)cc1NC(=O)Cn1ncc2c3ccccc3n(Cc3ccccc3)c2c1=O	11%	-27*	u	2%	IP6K1 inh cnf=-2%
Cc1nc(-c2ccc(C)c(S(=O)(=O)N3CCC(C(=O)Nc4ccc(Cl)cc4)CC3)c2)no1	u	-26*	i	-1%	IP6K1 inh cnf=4%
CCn1nc(C(=O)OC/C(O)=C(\C#N)c2nc3ccccc3[nH]2)c2ccccc2c1=O	x	x	i	x
N#Cc1cc(NC(=O)C(=O)O)c(Cl)c(NC(=O)C(=O)O)c1	-1%[25.6 µM]	-35*	x	-6%[23.9 µM]	IP6K1 inh cnf=-23%
Cn1cc(S(=O)(=O)N2CCc3ccccc32)cc1C(=O)Nc1ccccc1F	x	x	i	x
COc1cccc(NC(=O)CSCc2cc(=O)c3ccc(C)c(C)c3[nH]2)c1	14%	-37*	i	6%	IP6K1 inh cnf=u
COc1ccc(-c2c(NC(=O)c3cccs3)n(C)c3ccccc3c2=O)cc1OC	x	x	i	x
COc1ccc(CCNC(=O)CS(=O)Cc2nc(-c3ccc(C)cc3)oc2C)c(OC)c1 (stereo not drawn)	-1%	-26*	u	-9%	IP6K1 inh cnf=-6%
CC1(C)CC(Nc2nccc(C(F)(F)F)n2)CC(C)(C)N1	x	x	i	x
NC(=O)Cc1c[nH]c2ncc(-c3cccc(C(F)(F)F)c3)cc12	-10%[87.6 µM]	-32*	u	4%[87.6 µM]	IP6K1 inh cnf=u
O=C(O)C1=CC(=C(c2ccc(O)c(C(=O)O)c2)c2ccc(O)c(C(=O)O)c2)C=CC1=O	-1%	x	x	7%	IP6K1 inh cnf=1.5µM*
SMILES	SNCA expr inhib	IP6K1 inhibitor	KDM5B inh	HEK293 viab	others
Cc1cccc(NC(=O)Cn2ccn3nc4c(c3c2=O)CCCC4)c1C	23%	38	28µM*	1%
O=C1c2ccccc2-[n+]2ccc3c([nH]c4ccccc43)c21	3µM*	x	x	u	IP6K1 inh cnf=-24%
c1ccc(-c2ccc(N3CC[C@@]4(CCCNC4)C3)cc2)cc1	32%	x	x	-3%
O=C1CO[C@H]2CN(c3ncccn3)C[C@H]2N1CC1CCCCC1	-9%[87.6 µM]	-27*	35µM*	-12%[87.6 µM]	IP6K1 inh cnf=-12%
O=C(c1ccc2c(c1)C1(CCN(CC3CC3)C1)CN2Cc1ccccc1)N1CCOCC1 (stereo not drawn)	1%[87.6 µM]	16	u	0%[87.6 µM]
CCOC(=O)c1ccc(NC(=S)N(CCO)Cc2ccccc2)cc1	x	x	i	x
CC1=C(C(=O)OC2CCCCC2)C(c2ccc([N+](=O)[O-])cc2)C2=C(CC(C)(C)CC2=O)N1 (stereo not drawn)	x	-36*	x	-4%	IP6K1 inh cnf=-24%
COc1ccc(-c2cnc3[nH]cc(CC(=O)Nc4ccncc4)c3c2)cc1	-10%[87.6 µM]	-39*	u	-10%[87.6 µM]	IP6K1 inh cnf=u
Fc1ccc(CN2CCOC[C@H]2c2ncc(-c3cccc(Cl)c3)[nH]2)cc1	u	3	i	-20%[87.6 µM]
CCN(CC)S(=O)(=O)c1ccc(Cl)c(NC(=O)CSc2nnc(C3CC3)n2C2CC2)c1	x	x	i	x
Oc1cccc(-c2c3nc(c(-c4cccc(O)c4)c4ccc([nH]4)c(-c4cccc(O)c4)c4nc(c(-c5cccc(O)c5)c5ccc2[nH]5)CC4)C=C3)c1	74%[25.6 µM]	-53*	x	-28%[23.9 µM]	IP6K1 inh cnf=u
COc1cc(/C=N/OC(=O)c2ccc(C(F)(F)F)cc2)ccc1OCc1ccccc1	x	x	i	x
Cc1ccccc1Nc1nc(N)c(C(=O)c2ccccc2Cl)s1	-23%	-52*	i	u	IP6K1 inh cnf=3.3µM*
CCN1CCN(C(c2ccc(F)cc2)c2sc3nc(-c4ccco4)nn3c2O)CC1 (stereo not drawn)	46%	-29*	i	u	IP6K1 inh cnf=u
COc1ccc2oc(=O)c(C(=O)Nc3ccccc3Cl)cc2c1	x	x	i	x
NC(=O)c1cc(-c2ccccc2F)cc2c1OCCN2Cc1cccnc1	-17%[87.6 µM]	-25*	35µM*	-21%[87.6 µM]	IP6K1 inh cnf=u
Cc1cc(=O)c(C(=O)N2CCN(S(=O)(=O)c3ccccc3C#N)CC2)nn1-c1ccccc1F	x	x	i	x
O=C(O)c1ccc(-c2c[nH]c3ncc(-c4ccccc4)cc23)cc1C1CCCC1	u	x	x	5%	IP6K1 inh cnf=u
Cc1ccc(C)c(N2CCN(c3ccc(NC(=O)c4cccs4)cc3C(=O)O)CC2)c1	20%	-33*	u	1%	IP6K1 inh cnf=u
O=C(Nc1ccccc1F)NC1CCN(Cc2cccc(-c3cccs3)c2)CC1	u	-4	x	10%[12.5 µM]
CCOc1nccn2c(-c3ccc(CNc4ccc(OC)nc4)cc3)cnc12	-29%[87.6 µM]	-36*	u	-8%[87.6 µM]	IP6K1 inh cnf=u
Cc1ccc(-c2ccc(=O)n(CCC(=O)NCCc3ccccc3)n2)cc1	22%	-27*	u	0%	IP6K1 inh cnf=-12%
COCc1ccc2c(c1)c(OC(C)(C)C(=O)N1CCOCC1)nn2Cc1cccc(OC)c1	17%	0	u	1%
Cc1ccc(-c2cc(C(=O)N3CCC(c4nc(C5CCOCC5)no4)C3)c3ccccc3n2)cc1C (stereo not drawn)	10µM*	-28*	25µM*	u	IP6K1 inh cnf=-2%
O=C(NCc1ccco1)c1ccc2c(c1)N(Cc1ccc(Cl)cc1)C(=O)c1ccccc1S2	-20%	-26*	u	-22%	IP6K1 inh cnf=u
